# An excerpt weighted towards active compounds, which were near 4% of everything screened.
# RecA intein inh – Mtb RecA intein splicing inhibition; 0.75% of 290,000 active; cell-free RecA intein splicing, fluorescence; P9WHJ3; inhibition, % (no concentration beside the values); in the data active means inhibition above about 30%; inconclusive means no clear call, values can overlap the other calls;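 further: 0% = vehicle wells and 100% = reference inhibitor control wells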
# FBA Mtb inh – inhibitors of M. tuberculosis fructose-bisphosphate aldolase; P9WQA3; purified M. tuberculosis FBA, fluorescence read-out; inhibition, % at 1 µM; 2.3% of 360,000 active; AID 588726;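 further: 0% = vehicle and 100% = reference inhibitor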
# Mtb betalactam – beta-lactam sensitization of Mtb H37Rv; AID 434955; 0.27% of 330,000 active; inhibition, % at 25 µM; M. tuberculosis H37Rv growth with meropenem, percent inhibition; call rule not given here;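 further: growth measured after seven days incubation then overnight dye step; 0% = bacteria only wells and 100% = bacteria with antibiotic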
# Rv3671c protease – inhibitors of M. tuberculosis serine protease Rv3671c. P9WHR9. inhibition, % at 5.96 µM. 0.048% of 320,000 active. AID 2606; in the data active means inhibition above about 38%;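 further: extracellular domain of Rv3671c used as enzyme; 0% = enzyme with DMSO and 100% = no enzyme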
# Target sequence (P9WHR9 whole entry, looked up, the tested form may be a part): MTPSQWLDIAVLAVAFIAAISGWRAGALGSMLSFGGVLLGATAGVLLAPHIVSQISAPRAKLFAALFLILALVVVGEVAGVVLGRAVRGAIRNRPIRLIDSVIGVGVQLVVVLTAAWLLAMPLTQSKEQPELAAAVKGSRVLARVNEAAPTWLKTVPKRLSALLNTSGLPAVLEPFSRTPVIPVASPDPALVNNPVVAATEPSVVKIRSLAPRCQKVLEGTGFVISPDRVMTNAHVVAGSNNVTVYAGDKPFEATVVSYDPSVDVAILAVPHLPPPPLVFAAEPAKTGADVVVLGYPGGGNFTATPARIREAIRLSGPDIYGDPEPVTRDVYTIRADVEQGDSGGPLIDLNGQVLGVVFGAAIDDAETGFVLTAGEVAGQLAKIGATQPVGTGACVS
# Mtb UGM inh – blocks M. tuberculosis UGM enzyme; purified UGM, fluorescence polarization probe displacement; inhibition, % at 10 µM; 0.06% of 320,000 active; AID 504406; in the data active means inhibition above about 10%, passing the limit was not always enough; inconclusive means no clear call, values can overlap the other calls
# GDH-TPI counter-1 – GDH-TPI coupled enzyme inhibition counter-screen. inhibition, % at 4.8 µM. 1.2% of 360,000 active. GDH-TPI coupled enzyme counterscreen, NADH absorbance; in the data active means inhibition above about 30%;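 further: 0% = DMSO wells and 100% = wells lacking the enzyme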
# Mtb FBA confirm – Mtb FBA inhibition, confirmed; 78% of 5,600 active; purified M. tuberculosis FBA, fluorescence read-out; inhibition, % at 1 µM; shares compounds with FBA Mtb inh;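 further: 0% = vehicle wells and 100% = reference inhibitor wells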
# GDH-TPI counter-2 – GDH-TPI inhibition counter-screen for FBA inhibitors. shares compounds with FBA Mtb inh. GDH-TPI coupled enzyme counterscreen, fluorescence. inhibition, % at 1 µM. 81% of 5,600 active; in the data active means inhibition above about 10%
# * hit, by the source's call; ? = inconclusive; . = not tested or not shown; + = active, no number. Unless noted, no stated cut-off is given here; in the data, active means inhibition above about 27%; inactive means the rest.
SMILES,RecA intein inh,FBA Mtb inh,Mtb betalactam,Rv3671c protease,Mtb UGM inh,GDH-TPI counter-1,Mtb FBA confirm,GDH-TPI counter-2
Nc1nc2nc(-c3ccc(F)cc3)cc(C(F)(F)F)n2n1,-9,41*,0,6,-1,-7,50*,40*
CCc1ccc(-c2cc(C)no2)cc1S(=O)(=O)Nc1ccc(C)cn1,4,31*,6,3,-3,3,4,1
O=C(NC1CCCN(c2ccc(C(F)(F)F)cn2)C1)c1ccnc(Cl)c1 (configuration not stated),1,0,?,-7,-2,2,.,.
CN(C)/C=C(\C#N)C(=O)Nc1ccccc1,3,0,2,8,-6,13,.,.
Cc1cc(-c2sccc2Br)nc(-n2cccc2)n1,6,15,.,.,.,1,.,.
O=C(COc1ccc2c3c(c(=O)oc2c1)CCC3)N[C@@H](Cc1ccccc1)C(=O)O,-1,27*,-1,0,2,21,9,-6
COC(=O)c1ccc2cc(F)cc(C)c2n1,.,11,.,.,.,.,.,.
CN1CCN(S(=O)(=O)c2cccc(C(=O)NCc3ccc(Cl)cc3)c2)CC1,0,64*,-10,0,-1,-6,48*,44*
O=C(NCCOCc1ccccc1)C(c1ccccc1)c1ccccc1,5,-2,-13,4,0,-3,.,.
O=C(c1ccco1)c1cn(Cc2ccccc2)c2ccccc12,19,5,72,-12,-2,19,.,.
COC(=O)[C@H](Cc1ccccc1)NC(=O)NC(C)CCc1ccccc1 (some centres not stated),2,77*,-1,-9,2,3,+,+
Cc1oc2c(CN3CCCC3)c(O)ccc2c(=O)c1-c1ccc(Br)cc1,-2,89*,6,-3,-1,7,+,+
CCOc1cc(/C=C2\SC(=Nc3ccc(F)cc3)N(c3ccc(F)cc3)C2=O)ccc1OCC(=O)O,.,.,7,-14,2,.,.,.
CCOc1ccc(C(=O)c2ccc([N+](=O)[O-])cc2Cl)cc1,-5,2,4,-7,2,16,.,.
COc1ccc(OC)c(/C=N/NC(=O)CCc2n[nH]c(=O)[nH]c2=O)c1,1,60*,1,-9,1,13,119*,87*
CC(C)CNc1oc(-c2ccccc2Cl)nc1C#N,3,11,98,-5,-1,14,.,.
CC(=O)NC(CC(=O)NCc1ccncc1)c1ccccc1 (configuration not stated),-1,0,0,-12,-2,-4,.,.
Cc1cccn2c(=O)c3cc(C(=O)NCc4ccco4)c(=N)n(C4CCCC4)c3nc12,-61,90*,2,5,-2,13,78*,63*
CCCCN(CC)C(=O)c1cc2c(=O)n3cccc(C)c3nc2s1,-15,70*,2,0,0,11,+,167*
COc1ccc(C2(C(=O)N3CCCC3)CCOCC2)cc1OC,-3,3,2,-2,3,-6,.,.
CCOc1ccc(-n2nnnc2SCC(=O)N2CCOCC2)cc1,-1,-1,-7,-2,2,1,.,.
COc1cc2cc(C(=O)N(C)C3CCS(=O)(=O)C3)[nH]c2cc1OC (configuration not stated),4,31*,0,0,0,19,7,-2
COc1ccc(-c2nc3ncccn3c2Br)cc1,-4,49*,3,-1,-3,14,+,186*
Cc1nc2c3cnn(-c4ccc(C)c(C)c4)c3ncn2n1,2,38*,93,-15,0,7,119*,96*
CCN1CCN(C(=S)Nc2cc(C(=O)OC)ccc2C(=O)OC)CC1,-1,31*,4,-15,5,15,135*,115*

# High-throughput results from PubChem.
